Screens deposited in PubChem by National Center for Advancing Translational Sciences (NCATS).
The entries come from a sample that favours hits as a whole.
KDM5B inhibitor: KDM5B demethylase inhibition | Q9UGL1 | 2.6% of 220,000 active | Potency, µM (series often up to 57.7 µM), usual class: inhibitors | AID 1347165 | KDM5B demethylase, FDH-coupled NADH fluorescence (FDH is formaldehyde dehydrogenase); active = well fitted inhibition curve with a large enough effect; note: nearly all actives have a fitted effect of over 70% in size
Target sequence (Q9UGL1 whole entry, looked up): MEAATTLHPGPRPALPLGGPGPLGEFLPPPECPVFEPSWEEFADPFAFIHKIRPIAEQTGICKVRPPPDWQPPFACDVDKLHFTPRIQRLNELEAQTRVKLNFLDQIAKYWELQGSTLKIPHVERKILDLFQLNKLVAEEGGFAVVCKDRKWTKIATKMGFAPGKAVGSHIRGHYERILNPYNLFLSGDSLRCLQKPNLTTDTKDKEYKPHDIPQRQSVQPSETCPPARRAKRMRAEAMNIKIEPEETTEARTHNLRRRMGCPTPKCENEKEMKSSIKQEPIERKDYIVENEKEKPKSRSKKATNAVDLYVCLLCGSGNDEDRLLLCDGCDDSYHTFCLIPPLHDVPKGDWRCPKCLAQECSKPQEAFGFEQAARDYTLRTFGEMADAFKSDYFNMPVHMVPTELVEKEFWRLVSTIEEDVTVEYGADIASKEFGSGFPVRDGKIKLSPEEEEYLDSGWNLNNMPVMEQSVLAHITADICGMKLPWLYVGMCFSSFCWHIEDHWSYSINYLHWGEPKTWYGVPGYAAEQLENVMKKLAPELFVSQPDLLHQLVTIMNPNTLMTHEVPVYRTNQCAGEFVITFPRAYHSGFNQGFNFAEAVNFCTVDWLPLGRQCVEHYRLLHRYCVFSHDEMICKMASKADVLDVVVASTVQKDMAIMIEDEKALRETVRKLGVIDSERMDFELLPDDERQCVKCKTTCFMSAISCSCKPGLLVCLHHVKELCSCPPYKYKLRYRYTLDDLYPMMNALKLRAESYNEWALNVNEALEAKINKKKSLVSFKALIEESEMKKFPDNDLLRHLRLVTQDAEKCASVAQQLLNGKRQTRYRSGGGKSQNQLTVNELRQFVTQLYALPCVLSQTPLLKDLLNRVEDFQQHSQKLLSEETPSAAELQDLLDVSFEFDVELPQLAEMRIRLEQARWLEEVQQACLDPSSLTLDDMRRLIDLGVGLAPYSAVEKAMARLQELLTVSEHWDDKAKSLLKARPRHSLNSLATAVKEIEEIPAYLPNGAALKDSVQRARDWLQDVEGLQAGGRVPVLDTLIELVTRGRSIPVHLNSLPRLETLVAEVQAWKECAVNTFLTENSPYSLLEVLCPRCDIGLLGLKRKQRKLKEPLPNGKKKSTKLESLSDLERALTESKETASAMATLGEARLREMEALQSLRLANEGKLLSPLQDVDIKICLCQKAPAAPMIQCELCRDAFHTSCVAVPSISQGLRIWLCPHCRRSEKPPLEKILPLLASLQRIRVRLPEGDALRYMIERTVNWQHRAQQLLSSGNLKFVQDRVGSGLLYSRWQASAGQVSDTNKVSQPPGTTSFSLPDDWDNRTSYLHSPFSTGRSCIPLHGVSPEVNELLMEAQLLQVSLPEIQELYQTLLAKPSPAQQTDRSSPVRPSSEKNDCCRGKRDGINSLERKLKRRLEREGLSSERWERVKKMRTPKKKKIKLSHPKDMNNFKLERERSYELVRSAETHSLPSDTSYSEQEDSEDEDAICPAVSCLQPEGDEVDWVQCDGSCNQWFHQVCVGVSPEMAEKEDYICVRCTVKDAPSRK
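Here, H3K4me3 peptide (12.5 µM in substrate mix) is demethylated by KDM5BΔAP, 200 nM final, after 10 min compound exposure. Formaldehyde product is coupled through FDH (0.25 U/mL in mix) to NADH fluorescence; 30-min ΔRFU feeds dose-response curves.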
Numbers stand for hits; n = inactive.

SMILES | KDM5B inhibitor
Cc1cccc2[nH]c(COCC(=O)N3CCc4c(nc[nH]c4=O)C3)nc12 | n
O=C1NCN(Cc2ccc(Cl)cc2)C12CCN(Cc1ccccc1C(F)(F)F)CC2 | n
Cc1ccc2c(C(=O)N3CCN(C4CCCCC4)CC3)cc(NC(=O)C(C)C)cc2n1 | 11.2µM
CN1CCOc2c(C(=O)NCCC(N)=O)cc(-c3ccccc3F)cc21 | 32µM
CN1Cc2cccn2CC1CNC(=O)c1ccoc1 (centres undefined) | 28.2µM
O=c1cc(N2CCOCC2)oc2c(-c3ccccc3O)nccc12 | n
Cc1cccc(-c2noc([C@@H]3Cc4nc[nH]c4CN3C(=O)c3ccc(-c4ccccc4)cc3)n2)c1 | n
CC1(C(=O)Nc2ccc(F)cc2)CN(Cc2ccccc2)Cc2ccc(N3CCOCC3)nc21 (centres undefined) | 32µM
COc1ccc(-c2ccc3ncc(Nc4ccc5c(c4)OCO5)n3n2)cn1 | n
CCc1noc(-c2ccn3c(CNC(=O)c4cccnc4)nnc3c2)n1 | 28µM
Cc1c(-c2ccccc2F)[nH]c2ccc(CNC(=O)CCN3CCCO3)cc12 | 25.1µM
Fc1ccc(CCNc2cc(Cl)nc3ccnn23)cc1 | n
O=C(c1ccc[nH]c1=O)N1CCC(n2cc(-c3nc(-c4ccccc4)no3)nn2)CC1 | n
O=C1c2c(nc(CNCc3cccnc3)n2Cc2ccccc2)NCCN1Cc1cccc(Cl)c1 | n
O=C(OCc1ccccc1)c1ccc(C(=O)c2ccccc2)cc1 | n
CCNC(=O)NC(=O)C(C)Sc1nnc(-c2cccc(C)c2)n1CCOC (centres undefined) | n
O=C(c1ccccc1)N1CCc2nc(C3CC3)nc(-c3ccc(Cl)cc3)c2C1 | n
CC(=O)Nc1ccc(NC(=O)c2nnn(-c3ccc4noc(-c5ccc(Cl)cc5)c4c3)c2C)cc1 | n
Cn1nc(C2CCN(C(=O)COc3ccc(F)cc3)CC2)c2c1CCOC2 | n
Cc1cc(C)cc(NC(=O)CSc2nc3ncccc3[nH]2)c1 | n
O=C(Nc1ccc(F)c(F)c1)c1cc2n(n1)CC(c1ccc(Cl)cc1)OC2 (centres undefined) | n
Cc1cccc(CN2CCN(Cn3nc(C)c4ccccc4c3=O)CC2)c1 | n
Cc1cccc(CN2CC(Oc3cccc(C(=O)NCC4CC4)c3)C2)c1 | n
CC(NC(=O)CCc1nc2sc3c(c2c(=O)[nH]1)CCC3)c1cccc(C(F)(F)F)c1 (centres undefined) | n
COc1ncccc1-c1cc(C(=O)N2CCCC(OC)C2)c2c(c1)ncn2C (centres undefined) | n
SMILES | KDM5B inhibitor
CN(C)c1cccc(C(=O)Nc2ncc(-c3cnn(C)c3)c3c2OCC3)c1 | n
C=CCNC(=O)NC(=O)CN(C)CCOc1ccc(Cl)cc1 | n
O=C(Cc1c[nH]c2ncc(-c3cccnc3)cc12)Nc1ccccc1 | n
CN(C)[S+](=O)([O-])c1ccc2c(c1)OCCN(Cc1cccnc1)C2 | n
CCc1nc2c(c(-c3ccc(OC)cc3)n1)CN(C(=O)c1ccc(OC)cc1)CC2 | n
CCn1ccc(C(=O)N2CCCCCCNC(=O)[C@@H]3C[C@@H](c4nc(Cc5ccccc5)no4)C[C@@H]32)n1 | n
CCCC(=O)N1N=C(c2cccc(NS(C)(=O)=O)c2)CC1c1cccc(F)c1 (centres undefined) | n
Cn1cnnc1C1CCCN(S(=O)(=O)N2CCCCCC2)C1 (centres undefined) | n
c1ccc(-c2ccc(CNC3CC3)cc2)cc1 | n
CCOc1cc(-c2ccc(C)cc2)nc2ccc(C(=O)N3CCCC3)cc12 | n
Cn1c2c(c3cc(F)ccc31)CN(C(=O)Nc1ccc(F)c(Cl)c1)CC2 | 32µM
COc1ccc(-c2nnc3ccc(NCC(C)C)nn23)nc1 | 35.5µM
O=C1c2cnc(-c3cc4ccccc4o3)nc2OCCN1Cc1ccccc1 | n
C[C@@H]1CN(C(=O)c2cc(-c3ccco3)nc3c(Cl)cccc23)C[C@]1(C)O | n
C=CCN1CCN(c2ccc(C(F)(F)F)cn2)CC1 | n
O=C(NC(c1ccccc1)c1cc2ccccc2o1)C1CC1 (centres undefined) | n
CCCCN(C)C(=O)Cn1cc(C#N)c2ccccc21 | n
COc1ccc(OCc2nc(C#N)c(NCc3ccco3)o2)cc1 | n
O=C(NCCc1ccccc1)N(C1CCOCC1)C1CCN(Cc2ccccc2)CC1 | n
COc1cccc(CN(C)CC(=O)NC(=O)NC2CC2)c1OC | n
Cc1ccc(-c2cc3c(=O)n(CCNC(=O)c4cccc5[nH]ccc45)ccn3n2)cc1C | 28.2µM
COc1ccccc1CN1CCNc2cc(-c3ccnc(C)c3)ncc2C1 | n
O=[S+]([O-])(c1ccc(Cl)cc1)c1nnn2c1nc(N1CCC(F)CC1)c1ccccc12 | n
COc1ccc(-c2nnc3ccc(N4CCC(c5ccccc5)CC4)nn23)nc1 | 35.5µM
COCCNC(=O)c1cc2n(n1)CC(c1ccc(Br)cc1)OC2 (centres undefined) | n
SMILES | KDM5B inhibitor
CCOc1cccc(CNC(=O)[C@@]23CCCC[C@H]2N(C)C(=O)CC3)c1 | n
Cc1cn2nnc(C(=O)N3CCC(C(=O)NCc4ccccc4)CC3)c2c(=O)[nH]1 | n
COCCNc1nc2c(c(=O)n(C)c(=O)n2C)n1CCOC | n
Cc1ccc(-c2[nH]ncc2CN2C[C@@H](CO)[C@H](NC(=O)C3CC3)C2)cc1 | n
COc1ccccc1NC(=O)Nc1nc(CC(=O)NCCC(C)C)cs1 | n
Cc1ccc(Nc2nnc(SCC(=O)NC(C)(C)C)s2)cc1C | n
CCCNC(=O)NC[C@H]1O[C@@H]2C[C@@H](CC(=O)NCc3cnn(C)c3)O[C@@H]2[C@@H]1O | n
CCC(O)c1cc2n(n1)CCN(C(=O)Cc1noc3ccccc13)C2 (centres undefined) | n
Cn1ccc2c(C(=O)NCCc3cnc[nH]3)nc(-c3cccc(CO)c3)cc21 | n
O=C(c1ccncc1)N1CCC2(CC1)CN(c1ncccn1)CC2CO (centres undefined) | 22µM
CCc1n[nH]c(CC2CCN(C(=O)c3ccccc3)CC2)n1 | 22µM
CCOc1ccccc1NC(=O)N1CCCCCCNC(=O)[C@@H]2CCCC[C@@H]21 | n
CC(C)(C)CC(=O)NCc1cccnc1Oc1cccc(C(F)(F)F)c1 | n
Cc1cc(=O)n(CC(=O)Nc2cccc(C)c2C)c(N(C)Cc2ccccc2)n1 | n
CCC(=O)N1Cc2ccccc2CC2(CCCN(C)C2)C1 (centres undefined) | n
COCCN1C(=O)c2ccccc2C(C(=O)NCCc2c[nH]c3ccccc23)C12CCCC2 (centres undefined) | 22µM
COc1ncccc1-c1cnc2[nH]cc(CC(=O)Nc3ccncc3)c2c1 | 40µM
COc1cccc(C(=O)Nc2ccc3ncnc(N4CCCCC4)c3c2)c1 | n
COc1ccccc1-c1nc(-c2nnn3c2COC(c2ccccc2Cl)C3)no1 (centres undefined) | 28.2µM
Cc1nnc(-c2cc(-c3cccc(CO)c3)ccn2)n1Cc1cccnc1 | n
COc1ccc(CCNC(=O)c2c(C)noc2-c2ccc3c(c2)OCO3)cc1OC | 28µM
Cc1ccc(S(=O)(=O)N2CCN(CC(=O)NC(C)(C)C)CC2)cc1C | n
O=C(NC1CCN(c2cc(-c3cccs3)[nH]n2)CC1)c1cc(F)ccc1Cl | n
Cc1cccc(C)c1NC(=O)CSCc1cc(=O)n2ccsc2n1 | n
NC(=O)C1CCCN(c2nc(-c3cccs3)nc3ccccc23)C1 (centres undefined) | n
O=C(NC1CCCCCC1)C1CCN(c2cc(C(F)(F)F)ncn2)CC1 | n
COC1CCC12CCN(C(=O)c1ccco1)CC2 (centres undefined) | n
COc1cc(O)ccc1CN1CCn2nnc(CCC(=O)N3CCCC3)c2C1 | 14.1µM
COc1ccc(CN(CC(F)(F)F)C(=O)c2cnc3ccccc3n2)cc1 | n
